Screens: PubChem, National Center for Advancing Translational Sciences (NCATS)
This is one part of a sample in which hits are shown more often than they occur.
ERK EGF block: inhibitors of EGF-stimulated ERK signaling pathway. HEK293-V1b, EGF-stimulated phospho-ERK AlphaScreen. Potency, µM (top dose mostly 11.5 µM), usual class: inhibitors. actives 0.41% (n = 130,000). AID 1454; also: nearly all actives have a fitted effect of over 55% in size
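In this qHTS, HEK293 cells with stable type-1 vasopressin (V1b) receptor were exposed to compound at 37C for 30 min, stimulated 5 min with EGF at 25 nM, lysed, and probed for phospho-ERK by AlphaScreen.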
pERK EGF inh: confirmation of ERK pathway inhibitors under EGF stimulation. actives 60% (n = 60). shares compounds with ERK EGF block. HEK293 EGF-stimulated ERK phosphorylation, AlphaScreen. Potency, µM (top dose mostly 57.5 µM), usual class: inhibitors. AID 1725
c-Raf inh: c-Raf inhibition, ERK pathway follow-up; 70 tested, under 10 active; AID 1728; shares compounds with ERK EGF block; c-Raf kinase inhibition, homogeneous biochemical assay; activity change, negative = inhibition, % at 76.9 µM
Target sequence (P04049 whole entry, looked up): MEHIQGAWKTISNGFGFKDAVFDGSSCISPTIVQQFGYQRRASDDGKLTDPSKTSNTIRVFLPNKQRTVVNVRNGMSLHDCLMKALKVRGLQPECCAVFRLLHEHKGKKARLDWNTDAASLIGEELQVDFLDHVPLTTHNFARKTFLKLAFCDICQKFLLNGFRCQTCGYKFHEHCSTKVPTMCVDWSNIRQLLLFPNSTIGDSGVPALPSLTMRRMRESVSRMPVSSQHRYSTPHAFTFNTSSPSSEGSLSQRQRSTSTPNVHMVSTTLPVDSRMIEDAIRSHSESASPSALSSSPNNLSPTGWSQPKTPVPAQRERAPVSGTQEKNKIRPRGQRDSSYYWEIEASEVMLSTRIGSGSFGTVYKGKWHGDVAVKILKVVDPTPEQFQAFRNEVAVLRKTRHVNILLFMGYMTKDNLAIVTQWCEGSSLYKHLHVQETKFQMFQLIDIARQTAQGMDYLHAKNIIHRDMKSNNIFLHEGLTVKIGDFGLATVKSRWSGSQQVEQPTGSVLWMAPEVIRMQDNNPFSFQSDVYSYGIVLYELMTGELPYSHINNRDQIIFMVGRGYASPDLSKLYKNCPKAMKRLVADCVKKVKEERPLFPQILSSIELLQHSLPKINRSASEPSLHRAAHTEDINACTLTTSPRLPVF
MEK inh: ERK pathway inhibitors follow-up: human MEK1 kinase inhibition | Potency, µM (top dose mostly 76.9 µM), hits mostly inhibitors | shares compounds with ERK EGF block | homogeneous MEK kinase activity assay, ERK pathway | 70 tested, under 10 active
A number is an active result; n = inactive; u = inconclusive; ! = not confirmed by another sample. Calls follow the shape of the dose curve; as a rule, active = well fitted curve in the direction sought with a large enough effect; inconclusive = small, poorly fitted or top-dose-only effect, or another doubt; inactive = no such curve, though single readings can be large; an effect the other way counts as inactive or inconclusive.

SMILES	ERK EGF block	others
O=C1NC(=O)C(=Cc2ccccc2Oc2ccc(F)cc2)C(=O)N1	4µM	pERK EGF inh=n;c-Raf inh=n;MEK inh=u
CC(C)(O)[C@@H]1C2OC(=O)[C@@H]1[C@]1(O)C[C@H]3O[C@]34C(=O)O[C@H]2[C@]14C	n
CCC1CN2CCC1CC2C(O)c1ccnc2ccccc12 (stereo not drawn)	n
O=C1NC(=O)C(=Cc2coc3ccccc3c2=O)C(=O)N1	n
NC(N)=Nc1ccc2[nH]c3c(c2c1)C[C@]1(O)[C@@H]2Cc4ccc(O)c5c4[C@]1(CCN2CC1CC1)[C@@H]3O5	n
O=C1NC(=O)N(Cc2ccccc2)C(=O)/C1=C/c1cnc(-c2ccccc2)nc1	n
Cc1nn(Cc2ccccc2)c(C)c1C=C1C(=O)NC(=S)NC1=O	n
COc1ccc2c(c1OC)CN1CCc3cc4c(cc3[C@H]1C2)OCO4	n
COc1cc2c(cc1OC)[C@@H]1C(=O)c3ccc(OC)c(CC=C(C)C)c3OC1CO2 (stereo partly drawn)	n
CC1=CC(=O)c2c(O)cccc2C1=O	5.6µM!	pERK EGF inh=7.1µM;c-Raf inh=u;MEK inh=u
